We go through 18 compounds from PubChem BioAssay (NCI).

What all share (assay): NCI-60 one-dose screen, 48 h (100 = growth as untreated, 0 = no growth, -100 = all killed)
For one test, the system named is T-47D breast. The following applies: 10 µM.
The subject of a further test is BT-549 breast. As to conditions: 10 µM.
The test system of the next test is MDA-MB-435 melanoma. As to conditions: 10 µM.
For a further test, the system named is SW-620 colon. The following applies: 10 µM.
A further test concerns MCF7 breast. As to conditions: 10 µM unless noted.
For the next test, the system named is HCT-116 colon. As to conditions: 10 µM.
Another test deals with HCC-2998 colon. The following applies: 10 µM.
A further test has as its system KM12 colon. As to conditions: 10 µM.

Each structure is given as a SMILES string. The panel holds about 83,000 compounds, 20% with a hit somewhere; the sample as a whole holds those more often.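 Single-concentration screen, 48 h exposure, 96-well plates. Endpoint: percent growth. Below 10 = active.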 A number with no mark means an inactive call. Active and inactive are the calls of the source.

For `CC1(C)/C(=C\CO)C2CCC1C2` (centres undefined), the growth in the test with T-47D breast was 101%; with BT-549 breast, 102%; in the test on MDA-MB-435 melanoma, 123%; in the test with SW-620 colon, 106%; in the test with MCF7 breast, 104%; in the test with HCT-116 colon it was 96.8%. In addition, the growth in the test on HCC-2998 colon was 104%; with KM12 colon it was 114%.

With `CC(C)COC(=O)COC(=O)OCCOCCOC(=O)OCC(=O)OCC(C)C`, the growth in the test on T-47D breast is 96.7%; with BT-549 breast it was 99.2%; in the test with MDA-MB-435 melanoma it was 119%; with SW-620 colon it was 108%; with MCF7 breast, 98.7%; with HCT-116 colon, 103%. For the same compound, the growth in the test with HCC-2998 colon is 101%; in the test on KM12 colon, 104%.

As for `O=C(/C(=N/O)c1ccccc1)c1ccccc1`, the growth in the test with T-47D breast is 90.2%; in the test on BT-549 breast, 98%; in the test on MDA-MB-435 melanoma, 108%; in the test on SW-620 colon, 107%; with MCF7 breast it was 87.9%; with HCT-116 colon, 98%. Moreover, the growth in the test on HCC-2998 colon and with KM12 colon was 107% each time.

Turning to `O=c1cc(-c2ccccc2)[nH]c2c1CCCC2`, the growth in the test with T-47D breast is 22.8%; in the test with BT-549 breast, 53.7%; with MDA-MB-435 melanoma, -12.9% (active); with SW-620 colon, 24.2%; in the test on MCF7 breast, 17.2%; in the test with HCT-116 colon, 27.9%. In addition, the figures for the growth in the test with HCC-2998 colon and with KM12 colon were 40% and 26.3%, respectively.

Consider `COc1cc(C2NC(=O)C(C#N)=C(Nc3cccc(C)c3)S2)ccc1O` (centres undefined), for which the growth is 93.5% in the test with T-47D breast; 101% with BT-549 breast; 104% in the test with MDA-MB-435 melanoma; 104% in the test with SW-620 colon; 92.9% in the test on MCF7 breast; 103% in the test on HCT-116 colon. Besides, the results for the growth in the test on HCC-2998 colon and in the test on KM12 colon were 106% and 104%, respectively.

`O=[N+]([O-])c1cccc(C(F)(F)F)c1`: the growth in the test with T-47D breast is 105%; in the test on BT-549 breast, 103%; in the test with MDA-MB-435 melanoma, 107%; in the test with SW-620 colon it was 92.6%; in the test with MCF7 breast, 85.4%; with HCT-116 colon, 99.1%. Also, the growth is 103% in the test with HCC-2998 colon and 119% in the test with KM12 colon.

On to `CC(=O)c1c[nH]c2ccccc12`, for which the growth in the test with T-47D breast is 97.6%; in the test on BT-549 breast, 104%; in the test with MDA-MB-435 melanoma, 97.5%; with SW-620 colon it was 105%; in the test with MCF7 breast, 100%; in the test with HCT-116 colon, 97.8%. Moreover, the growth with HCC-2998 colon was 108%; with KM12 colon, 120%.

As to `O=C(CC(=O)c1ccccc1O)c1ccccc1`, the growth with T-47D breast is 79.7%; in the test with BT-549 breast, 77.5%; in the test on MDA-MB-435 melanoma, 102%; with SW-620 colon, 86.4%; in the test on MCF7 breast, 76.4%; in the test on HCT-116 colon, 76.6%. Besides, the growth in the test on HCC-2998 colon is 107%; in the test with KM12 colon it was 92.8%.

In the case of `CNS(=O)(=O)c1ccc(Cl)c(Cl)c1`, the growth in the test with T-47D breast is 99.2%; with BT-549 breast, 112%; in the test with MDA-MB-435 melanoma, 98.7%; in the test on SW-620 colon, 104%; in the test on MCF7 breast it was 98%; with HCT-116 colon, 107%. Also, the growth in the test on HCC-2998 colon was 118%; with KM12 colon it was 108%.

`Cc1cccc([N+](=O)[O-])c1Cl`: the growth was 103% in the test with T-47D breast; 100% in the test with BT-549 breast; 91.4% in the test on MDA-MB-435 melanoma; 100% with SW-620 colon; 105% in the test on MCF7 breast; 108% in the test on HCT-116 colon. The figures for the growth in the test with HCC-2998 colon and with KM12 colon were 86.1% and 104%, respectively.

`N#CCCc1ccc(O)cc1`: the growth is 101% in the test with T-47D breast; 114% in the test on BT-549 breast; 99.8% in the test with MDA-MB-435 melanoma; 102% with SW-620 colon; 98.4% with MCF7 breast; 116% with HCT-116 colon. Besides, the growth with HCC-2998 colon is 115%; in the test with KM12 colon, 114%.

`CC(C)=NNC(N)=S`: the growth with T-47D breast is 44.1%; in the test on BT-549 breast, 88.3%; in the test with MDA-MB-435 melanoma it was 80.2%; in the test on SW-620 colon, 68.7%; in the test with MCF7 breast it was 7% (active); in the test with HCT-116 colon it was 21.4%. Besides, the growth was 105% in the test with HCC-2998 colon and 94.9% with KM12 colon.

Take `Cc1ccc(Cl)cc1N1C(=O)CC(Sc2ccccc2N)C1=O` (centres undefined): the growth with T-47D breast was 103%; with BT-549 breast, 111%; in the test on MDA-MB-435 melanoma, 102%; in the test with SW-620 colon it was 108%; with MCF7 breast, 90.2%; in the test on HCT-116 colon, 111%. The growth is 101% in the test with HCC-2998 colon and 112% in the test on KM12 colon.

`COC(=O)c1ccc(C(C)C)cc1`: the growth with T-47D breast is 82.3%; in the test on BT-549 breast, 85.6%; with MDA-MB-435 melanoma, 99.8%; with SW-620 colon it was 113%; in the test on MCF7 breast, 93.1%; with HCT-116 colon, 85.1%. Moreover, the figures for the growth in the test on HCC-2998 colon and with KM12 colon were 101% and 103%, respectively.

In the case of `O=P(O)(O)OCC(O)CO` (centres undefined), the growth was 100% in the test with T-47D breast; 102% in the test on BT-549 breast; 109% with MDA-MB-435 melanoma; 107% in the test with SW-620 colon; 95.6% in the test with MCF7 breast; 102% with HCT-116 colon. In addition, the growth is 107% with HCC-2998 colon and 105% in the test on KM12 colon.

As for `O=C1Cc2cc(O)ccc2O1`, the growth is 101% in the test with T-47D breast; 109% with BT-549 breast; 105% with MDA-MB-435 melanoma; 113% in the test with SW-620 colon; 101% in the test on MCF7 breast; 101% with HCT-116 colon. The growth in the test with HCC-2998 colon was 105%; with KM12 colon, 112%.

With `CCOC(=O)C/C(C)=N\O`, the growth in the test with T-47D breast was 98.3%; with BT-549 breast, 97.1%; in the test on MDA-MB-435 melanoma, 107%; in the test with SW-620 colon, 101%; in the test with MCF7 breast, 101%; in the test with HCT-116 colon it was 103%. Moreover, the growth with HCC-2998 colon was 101%; in the test with KM12 colon, 104%.

With `Cc1ccc(C(=O)N/N=C/c2ccc3c(c2)OCO3)cc1`, the growth in the test on T-47D breast is 94.7%; in the test with BT-549 breast, 107%; in the test on MDA-MB-435 melanoma, 92.7%; in the test on SW-620 colon, 106%; in the test with MCF7 breast it was 103%; in the test on HCT-116 colon, 92.4%. Besides, the growth in the test with HCC-2998 colon was 96%; in the test with KM12 colon, 82.1%.
